Assay [1] addresses ATP-dependent 6-phosphofructokinase (Trypanosoma brucei brucei) (UniProt O15648). The experiment in a line: qHTS Assay to Find Inhibitors of T. brucei phosphofructokinase: hit validation (AID 492961).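 Note: luminescence reports ADP formed as PFK phosphorylates fructose-6-phosphate with ATP; series mostly up to about 51 µM.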 In outline:
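ADP-Glo luminescence read-out of ADP formed by 1.25 nM PFK from 0.1 mM ATP and 0.5 mM F6P (TEA pH 8.0, 45 min, RT). Compounds titrated; activity normalized to no-enzyme and full-enzyme controls.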

The target of assay [2] is M-phase phosphoprotein 8 (Homo sapiens) (UniProt Q99549). The experiment in a line: qHTS Validation Assay for Inhibitors for MPP8 Chromodomain Interactions with Methylated Histone Tails (AID 488949).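 Note: 50 nM MPP8 with 50 nM peptide preformed then compounds added for 30 min; AlphaScreen signal from MPP8 chromodomain bound to biotinylated H3K9me3 peptide; top concentration of the series differs between compounds; nearly all actives have a fitted effect of over 55% in size.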 Put shortly:
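50 nM MPP8 + 50 nM b-H3K9me3 peptide, PBS pH 7.4/0.01% Tween-20, 30 min RT; + cpd 30 min RT; + AlphaScreen donor/Ni-chelate acceptor beads 10 ug/mL final, 30 min dark; luminescence read.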
For orientation: In qHTS, concentration-response curves come from the screen itself.

The target of assay [3] is Chromobox protein homolog 1 (Homo sapiens) (UniProt P83916). The experiment in a line: qHTS Validation Assay for Inhibitors of HP1-beta Chromodomain Interactions with Methylated Histone Tails (AID 488953).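 Note: loss of AlphaScreen luminescence from HP1-beta binding biotinylated H3K9me3 peptide; series mostly up to about 110 µM; nearly all actives have a fitted effect of over 50% in size.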 In outline:
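HP1-beta (50 nM) preformed 30 min with biotinylated H3(1-18)K9me3 peptide (50 nM) in PBS pH 7.4, 0.01% Tween-20. Compounds added for 30 min at room temperature. Complex disruption read by AlphaScreen with streptavidin donor/nickel chelate acceptor beads (10 ug/mL each).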

For assay [4], the target named is Methanococcus maripaludis chaperonin (MmCpn) (UniProt Q6LX38). The experiment in a line: High-Throughput Screening for Modulators of Cytosolic Chaperonin Activity: MmCpn Primary Screen (AID 488978).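 Note: 50 nM MmCpn enzyme hydrolysing 30 µM ATP at 37 °C.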 In outline:
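Steps: chaperonin 50 nM final; add compound, 5 min RT; start with ATP, 30 uM final; hold 10 min at 37C; add ADP Transcreener HTRF reagent, 5 min; read ex 320, em 590 and 665 nm.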

Assay [5] deals with Thyrotropin receptor (Homo sapiens) (UniProt P16473). The experiment in a line: qHTS Assay for Antagonists of the Thyroid Stimulating Hormone Receptor (AID 488980). Note: series mostly up to about 58 µM. In outline: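 Readout is cAMP by HTRF competition between cellular cAMP and cAMP-d2 for a cryptate-labelled antibody. Antagonism was assessed in TSHR-transfected HEK293 cells stimulated with 4 nM TSH (EC80, final) in the presence of RO 20-1724.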

Assay [6] deals with D(1A) dopamine receptor (Homo sapiens) (UniProt P21728). The experiment in a line: HTS Assay for Allosteric Agonists of the Human D1 Dopamine Receptor: Primary Screen for Agonists (AID 488981). Note: potency is the fitted concentration of half-maximal effect. In outline:
(§1)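 Calcium flux in an inducible, force-coupled HEK293 Trex D1 line (overnight at 30 C): agonist mode is the 180 s kinetic read after compound; potentiator mode is the following 180 s read after dopamine at EC20.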

The target is the same in assay [7]. The experiment in a line: HTS Assay for Allosteric Agonists of the Human D1 Dopamine Receptor: Primary Screen for Potentiators (AID 488982). Put shortly:
as §1

Assay [8] has the same target. The experiment in a line: HTS Assay for Allosteric Agonists of the Human D1 Dopamine Receptor: Primary Screen for Antagonists (AID 488983).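 Note: calcium flux response to an EC80 dopamine challenge measured with no-wash dye; nearly all actives have a fitted effect of over 65% in size.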 Note: potency is the fitted concentration of half-maximal effect. In outline:
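Tetracycline-induced HEK293 T-REx D1 line, force-coupled to calcium flux, read with no-wash calcium dye. Compound added after 10 s baseline, read 180 s for agonism, then EC80 dopamine added and read a further 180 s.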

Assay [9] is described as follows: Validation screen for small molecules that induce genotoxicity in human embryonic kidney (HEK293T) cells expressing luciferase-tagged ELG1 (AID 493106). Put shortly: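 HEK293T cells expressing luciferase-tagged ELG1, 2,000 cells/well, exposed to compound 16 hr at 37 °C, 5% CO2. Luciferase read after ONE-Glo, 30 min at room temperature; increased signal indicates genetic stress.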

The target of assay [10] is Transient receptor potential cation channel subfamily V member 1 (Homo sapiens) (UniProt Q8NER1). The experiment in a line: HTS Assay for Compounds that Act as Enhancers of the Vanilloid Receptor 1 (AID 488979). Put shortly:
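Calcium influx kinetics via Fluo-8 (480/520 nm) in TRPV1-expressing cells, 2000/well cultured overnight at 35.5C. Compound-alone read 3 min (agonist phase), followed by EC20 capsaicin challenge for 2 min (enhancer phase).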

Inconclusive results are not listed. Active and inactive are the calls of the source. Calls come from the whole dose curve; as a rule, active = well fitted curve in the direction sought with a large enough effect; inconclusive = small, poorly fitted or top-dose-only effect, or another doubt; inactive = no such curve, though single readings can be large; an effect the other way counts as inactive or inconclusive.

D(1A) dopamine receptor (Homo sapiens), sequence (P21728 whole entry, looked up): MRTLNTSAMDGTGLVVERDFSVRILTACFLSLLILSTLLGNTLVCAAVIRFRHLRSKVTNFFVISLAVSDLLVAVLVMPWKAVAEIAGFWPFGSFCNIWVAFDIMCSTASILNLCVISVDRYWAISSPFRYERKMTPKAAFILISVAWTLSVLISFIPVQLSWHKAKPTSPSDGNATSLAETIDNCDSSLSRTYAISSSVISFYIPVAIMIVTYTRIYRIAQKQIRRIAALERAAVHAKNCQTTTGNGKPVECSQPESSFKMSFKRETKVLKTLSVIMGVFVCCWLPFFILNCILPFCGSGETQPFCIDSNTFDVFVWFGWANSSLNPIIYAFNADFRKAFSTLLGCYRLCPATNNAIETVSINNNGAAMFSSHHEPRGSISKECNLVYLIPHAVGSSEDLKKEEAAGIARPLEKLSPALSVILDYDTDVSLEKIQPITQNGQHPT
ATP-dependent 6-phosphofructokinase (Trypanosoma brucei brucei), sequence (O15648 whole entry, looked up): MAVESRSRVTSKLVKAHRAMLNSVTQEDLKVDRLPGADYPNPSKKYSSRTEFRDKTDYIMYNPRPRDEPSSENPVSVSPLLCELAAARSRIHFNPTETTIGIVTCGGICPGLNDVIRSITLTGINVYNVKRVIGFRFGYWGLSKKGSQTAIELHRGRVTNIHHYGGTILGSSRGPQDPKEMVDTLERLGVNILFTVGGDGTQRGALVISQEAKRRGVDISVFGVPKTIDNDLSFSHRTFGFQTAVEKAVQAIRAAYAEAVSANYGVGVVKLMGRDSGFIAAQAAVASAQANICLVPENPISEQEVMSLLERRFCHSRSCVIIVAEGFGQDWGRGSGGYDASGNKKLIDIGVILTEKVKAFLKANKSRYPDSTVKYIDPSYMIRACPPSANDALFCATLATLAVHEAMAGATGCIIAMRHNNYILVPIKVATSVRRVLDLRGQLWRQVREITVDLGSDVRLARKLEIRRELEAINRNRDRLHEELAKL
M-phase phosphoprotein 8 (Homo sapiens), sequence (Q99549 whole entry, looked up): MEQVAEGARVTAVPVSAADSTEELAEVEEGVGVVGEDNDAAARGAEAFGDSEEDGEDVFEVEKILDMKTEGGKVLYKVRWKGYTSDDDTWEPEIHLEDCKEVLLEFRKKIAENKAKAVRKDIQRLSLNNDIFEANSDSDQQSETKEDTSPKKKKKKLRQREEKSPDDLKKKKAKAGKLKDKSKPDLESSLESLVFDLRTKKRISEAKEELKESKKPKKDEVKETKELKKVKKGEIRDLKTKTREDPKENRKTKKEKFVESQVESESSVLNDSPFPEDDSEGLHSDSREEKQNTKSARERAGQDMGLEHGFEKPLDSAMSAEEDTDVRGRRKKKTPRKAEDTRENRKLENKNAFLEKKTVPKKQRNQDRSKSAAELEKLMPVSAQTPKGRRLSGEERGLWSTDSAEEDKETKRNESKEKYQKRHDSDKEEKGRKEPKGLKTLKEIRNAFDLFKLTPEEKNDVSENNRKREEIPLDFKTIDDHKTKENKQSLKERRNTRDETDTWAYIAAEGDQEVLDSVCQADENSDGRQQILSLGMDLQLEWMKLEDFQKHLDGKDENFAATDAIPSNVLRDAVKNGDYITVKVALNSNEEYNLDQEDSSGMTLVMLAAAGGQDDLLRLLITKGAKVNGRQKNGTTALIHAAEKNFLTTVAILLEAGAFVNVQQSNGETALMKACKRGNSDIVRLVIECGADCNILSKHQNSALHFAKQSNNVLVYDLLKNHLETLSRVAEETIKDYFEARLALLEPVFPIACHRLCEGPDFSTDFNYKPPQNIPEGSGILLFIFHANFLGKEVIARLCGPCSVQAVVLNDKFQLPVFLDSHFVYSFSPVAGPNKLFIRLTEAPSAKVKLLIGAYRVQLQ
Methanococcus maripaludis chaperonin (MmCpn), sequence (Q6LX38 1-543): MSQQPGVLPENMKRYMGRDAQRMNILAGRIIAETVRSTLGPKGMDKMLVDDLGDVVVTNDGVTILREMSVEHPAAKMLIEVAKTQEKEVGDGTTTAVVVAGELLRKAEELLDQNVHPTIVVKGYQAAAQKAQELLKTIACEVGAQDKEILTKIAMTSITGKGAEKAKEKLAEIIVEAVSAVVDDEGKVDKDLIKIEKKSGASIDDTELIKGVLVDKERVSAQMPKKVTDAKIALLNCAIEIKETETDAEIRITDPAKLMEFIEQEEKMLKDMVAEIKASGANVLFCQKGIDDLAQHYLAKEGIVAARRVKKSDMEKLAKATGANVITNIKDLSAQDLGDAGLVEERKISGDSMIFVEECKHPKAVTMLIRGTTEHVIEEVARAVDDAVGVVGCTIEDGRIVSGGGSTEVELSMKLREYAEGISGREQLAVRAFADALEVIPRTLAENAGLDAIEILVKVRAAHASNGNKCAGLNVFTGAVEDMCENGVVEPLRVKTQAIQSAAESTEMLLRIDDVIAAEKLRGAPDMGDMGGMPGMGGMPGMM
Thyrotropin receptor (Homo sapiens), sequence (P16473 whole entry, looked up): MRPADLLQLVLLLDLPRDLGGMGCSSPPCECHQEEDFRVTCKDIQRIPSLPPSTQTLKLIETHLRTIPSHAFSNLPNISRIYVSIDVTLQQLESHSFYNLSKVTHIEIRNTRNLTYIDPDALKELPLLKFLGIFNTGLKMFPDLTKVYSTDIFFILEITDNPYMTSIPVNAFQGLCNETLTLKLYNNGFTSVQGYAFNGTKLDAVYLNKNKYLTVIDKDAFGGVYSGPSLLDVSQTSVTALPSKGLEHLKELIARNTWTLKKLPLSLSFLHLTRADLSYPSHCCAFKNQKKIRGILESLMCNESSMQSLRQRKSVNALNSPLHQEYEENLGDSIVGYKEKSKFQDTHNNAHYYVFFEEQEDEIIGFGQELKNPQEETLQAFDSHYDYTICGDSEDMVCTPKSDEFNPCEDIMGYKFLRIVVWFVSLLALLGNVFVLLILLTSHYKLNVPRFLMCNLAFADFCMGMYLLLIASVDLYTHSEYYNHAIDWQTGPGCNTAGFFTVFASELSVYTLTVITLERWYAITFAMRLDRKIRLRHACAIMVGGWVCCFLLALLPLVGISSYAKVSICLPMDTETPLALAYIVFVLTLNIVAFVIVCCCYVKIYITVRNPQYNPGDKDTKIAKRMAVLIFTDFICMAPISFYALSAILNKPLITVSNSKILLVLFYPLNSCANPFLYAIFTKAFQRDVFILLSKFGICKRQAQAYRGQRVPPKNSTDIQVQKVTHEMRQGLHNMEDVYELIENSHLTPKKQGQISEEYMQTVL
Chromobox protein homolog 1 (Homo sapiens), sequence (P83916 whole entry, looked up): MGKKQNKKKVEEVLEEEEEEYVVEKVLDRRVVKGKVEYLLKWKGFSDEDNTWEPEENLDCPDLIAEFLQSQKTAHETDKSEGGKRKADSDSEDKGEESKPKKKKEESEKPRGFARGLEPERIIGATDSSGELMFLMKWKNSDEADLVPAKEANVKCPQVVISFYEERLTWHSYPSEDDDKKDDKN
Transient receptor potential cation channel subfamily V member 1 (Homo sapiens), sequence (Q8NER1 whole entry, looked up): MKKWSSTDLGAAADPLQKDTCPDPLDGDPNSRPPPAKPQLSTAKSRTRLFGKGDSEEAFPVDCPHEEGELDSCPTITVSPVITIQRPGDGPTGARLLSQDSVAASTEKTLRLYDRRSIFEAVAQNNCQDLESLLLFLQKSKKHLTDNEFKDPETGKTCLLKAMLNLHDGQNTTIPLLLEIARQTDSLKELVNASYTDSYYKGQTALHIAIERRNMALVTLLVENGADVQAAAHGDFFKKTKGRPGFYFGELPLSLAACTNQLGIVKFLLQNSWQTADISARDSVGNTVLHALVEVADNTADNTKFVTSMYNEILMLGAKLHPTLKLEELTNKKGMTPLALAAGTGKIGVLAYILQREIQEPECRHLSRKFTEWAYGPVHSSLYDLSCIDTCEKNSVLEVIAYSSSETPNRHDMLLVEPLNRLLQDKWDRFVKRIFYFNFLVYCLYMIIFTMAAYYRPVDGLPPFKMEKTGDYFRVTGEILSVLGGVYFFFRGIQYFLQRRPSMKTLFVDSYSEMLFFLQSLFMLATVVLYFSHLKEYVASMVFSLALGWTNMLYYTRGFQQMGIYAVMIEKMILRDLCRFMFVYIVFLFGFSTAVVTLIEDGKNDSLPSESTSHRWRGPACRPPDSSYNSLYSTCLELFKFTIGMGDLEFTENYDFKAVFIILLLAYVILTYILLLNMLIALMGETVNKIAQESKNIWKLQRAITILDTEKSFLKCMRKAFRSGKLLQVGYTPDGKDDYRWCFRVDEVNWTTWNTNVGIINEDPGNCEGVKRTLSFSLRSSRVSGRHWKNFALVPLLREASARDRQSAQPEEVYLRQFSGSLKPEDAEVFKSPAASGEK

On to `CCCOc1ccc2nc(NC(=O)OC)sc2c1`, for which the compound was called inactive in assay [1].

Consider `C=CCNC1=C2C[C@@H](C)C[C@H](OC)[C@H](O)[C@@H](C)/C=C(\C)[C@H](OC(N)=O)[C@@H](OC)/C=C\C=C(/C)C(=O)NC(=CC1=O)C2=O`, for which the result in assay [1] was inactive.

With `CN[C@H]1CC[C@@H](c2ccc(Cl)c(Cl)c2)c2ccccc21`, the compound was classed as inactive in [2], in assay [3], in assay [4], in [5], in assay [7] and in [1]. Further, in assay [9], the compound was classed as inactive. Also, the Potency in [6] is 11.2 µM (active); in [8] it was 10 µM (active).

Consider `NCCCC(=O)O`, for which the call in [2], in assay [3], in assay [4], in [10], in assay [5] and in [9] was inactive. The Potency entry in assay [6] and in [8] was “inactive” in each case.

On to `COC1C(OC(=O)/C=C/C=C/C=C/C=C/C(=O)O)CCC2(CO2)C1C1(C)OC1CC=C(C)C` (stereo not given), for which the call in assay [1] was inactive.

For the origin of these results see PubChem BioAssay (NCATS).
